In the library only some 22% were active in any assay of this set; here they are far more common.
Shiga inhibitor = A qHTS for Small Molecule Inhibitors of Shiga Toxin; 290,000 tested, 9.2% active; Vero cells, Shiga toxin protein synthesis inhibition reporter; inhibition, % at 38.7 µM; AID 2315, 2010; in the data active = inhibition mostly above about 28%, no sharp cut-off; inactive = mostly below about 43%; also: 0% is about no effect
LmPK inhibitor = qHTS Assay for Inhibitors of Leishmania Mexicana Pyruvate Kinase (LmPK) | Q27686 | purified LmPK, Kinase-Glo ATP luminescence, 1 h | Potency, µM (series often up to 57.5 µM), inactives show top-dose activity change, negative = inhibition, most hits filed as inhibitors | 290,000 tested, 0.37% active; also: potency is read from the fitted curve at half-maximal effect; % is scaled to controls: 0 for no effect and ±100 for the full control effect
Target sequence (Q27686 whole entry, looked up): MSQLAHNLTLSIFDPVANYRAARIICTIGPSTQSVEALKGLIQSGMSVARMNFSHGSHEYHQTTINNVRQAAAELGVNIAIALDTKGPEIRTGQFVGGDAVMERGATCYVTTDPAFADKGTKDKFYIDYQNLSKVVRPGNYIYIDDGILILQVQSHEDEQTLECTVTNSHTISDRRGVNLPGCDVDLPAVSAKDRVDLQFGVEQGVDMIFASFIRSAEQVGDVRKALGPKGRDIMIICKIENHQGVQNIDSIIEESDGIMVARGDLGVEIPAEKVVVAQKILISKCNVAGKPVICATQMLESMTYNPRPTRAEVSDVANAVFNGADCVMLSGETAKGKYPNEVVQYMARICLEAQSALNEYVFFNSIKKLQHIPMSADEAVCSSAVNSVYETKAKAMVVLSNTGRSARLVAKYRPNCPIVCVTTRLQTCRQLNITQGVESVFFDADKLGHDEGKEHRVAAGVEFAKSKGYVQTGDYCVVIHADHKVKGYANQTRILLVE
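qHTS format; LmPK 0.1 nM; substrates PEP 0.5 mM and ADP 0.1 mM. One-hour room-temperature incubation, then coupled luciferase luminescence; 0.5 nM enzyme wells mark activation.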
Pf growth 96h = Primary qHTS for delayed death inhibitors of the malarial parasite plastid, 96 hour incubation; P. falciparum luciferase reporter growth, 96 h; Potency, µM (titrated, usually from 28.7 µM), for the others: top-dose activity change, negative = inhibition, most hits filed as inhibitors; 320,000 tested, 6.9% active; AID 504834, 2011; also: potency is read from the fitted curve at half-maximal effect; % is scaled to controls: 0 for no effect and ±100 for the full control effect
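P. falciparum expressing integrated firefly luciferase grown in erythrocytes (2% hematocrit, 0.05% parasitemia final) with compounds for 96 hours at 37 C, 5% CO2. Growth inhibition read as loss of luminescence after adding luciferase detection reagent.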
Pf growth 48h = Primary qHTS for delayed death inhibitors of the malarial parasite plastid, 48 hour incubation; 310,000 tested, 5.9% active; P. falciparum luciferase growth in erythrocytes, 48 h; AID 504832, 2011; Potency, µM (titrated, usually from 28.7 µM), for inactives: at the highest dose activity change, negative = inhibition, hits mostly inhibitors; also: potency is read from the fitted curve at half-maximal effect; % is scaled to controls: 0 for no effect and ±100 for the full control effect
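First compound was added to culture medium, then infected red cells at 0.1% parasitemia and 2% hematocrit (final). After incubation at 37 C under 5% CO2, luciferase detection reagent was dispensed and light output recorded.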
CHX counter = Cycloheximide Counterscreen for Small Molecule Inhibitors of Shiga Toxin; cell reporter, cycloheximide protein synthesis inhibition counterscreen; max response, %; 300,000 tested, 12% active; AID 2314, 2010; in the data active = max response mostly above about 13%, no sharp cut-off; inactive = mostly below about 14%; also: read at 38.3 µM for the half of the compounds with a filed dose; 0% is about no effect
* = called active by the depositor; ? = inconclusive; . = no result shown. Unless noted, calls follow the shape of the dose curve; as a rule, active = well fitted inhibition curve with a large enough effect; inconclusive = small, poorly fitted or top-dose-only effect, or another doubt; inactive = no such curve, though single readings can be large or run the other way.

SMILES	Shiga inhibitor	LmPK inhibitor	Pf growth 96h	Pf growth 48h	CHX counter
COCCNC(=O)c1cccc(OC2CCN(Cc3cccc(C(C)=O)c3)CC2)c1	4	-3%	0%	-10%	1
Cc1ccc(-n2c(C)cc(/C=N/NC(=O)c3ccncc3)c2C)cc1C	41	-1%	-2%	10µM*	5
COc1ccccc1N=c1oc2cc(O)ccc2cc1C(N)=O	19	-16%	21%	82%	14*
CC(C)(C)NC(=O)COC(=O)CNC(=O)c1cc(Cl)cc([N+](=O)[O-])c1	-6	-2%	-10%	20%	-7
CC(=O)c1ccc2c(c1)C1C=CCC1C(C(=O)O)N2 (configuration not stated)	-2	-20%	22%	33%	5
Cc1cc2oc(=O)cc(CN3CCN(S(=O)(=O)/C=C/c4ccccc4)CC3)c2cc1C	2	1%	?	10µM*	5
Cc1ccc(-n2c(SCC(=O)N/N=C/c3c(C)nn(-c4ccccc4)c3C)nc3ccccc3c2=O)cc1	-5	-2%	?	-8%	-2
CC(=O)c1ccc(NS(=O)(=O)c2c(C)cc(C)cc2C)cc1	73*	-5%	31%	3%	38*
COC(=O)c1ccc2c(=O)n(CCCCCC(=O)NC(C)C)c(=O)[nH]c2c1	-3	0%	-23%	?	-4
O=C(CSc1nnc(-c2ccco2)o1)Nc1c(F)cccc1F	.	.	1%	23%	.
COc1ccc2c(COC(=O)c3n[nH]c4ccccc34)cc(=O)oc2c1	107*	2%	.	29%	26*
CC(=O)N1CCN(c2ccccc2NC(=O)COc2ccc(Br)cc2)CC1	-3	-1%	4.7µM*	?	-1
Cc1cc(=O)oc2cc(OC(=O)c3ccco3)ccc12	-2	9%	25%	0%	4
O=C(c1ccco1)N1CCN(S(=O)(=O)c2cccc(Cl)c2)CC1	-6	-5%	0%	14%	-2
COc1ccc(C(=O)O/N=C(/c2ccccc2)c2ccncc2)cc1OC	-19	8%	66%	-10%	-5
COc1ccc(-c2csc(NC(=O)Cc3cc(OC)c(OC)c(OC)c3)n2)cc1OC	-6	4%	12µM*	?	-3
CC1CCc2c(C(=O)Nc3nccs3)csc2C1 (configuration not stated)	69*	1%	?	?	37*
C/C(=N\NC(=O)Cc1ccccc1)c1cccs1	-1	1%	68%	31%	9
O=C(N/N=C/c1ccc(N2CCOCC2)cc1)c1ccncc1	.	.	-10%	-22%	.
N#Cc1ccc(OCC(=O)Nc2cc(S(=O)(=O)N3CCCCC3)ccc2N2CCCCC2)cc1	-12	1%	?	1%	-1
Cc1ccc(Oc2ncc(CN3CCOCC3)s2)cc1	61*	-3%	163%	86%	24*
COc1ccccc1CNC(=O)c1cnn2c(C(F)F)cc(C)nc12	-15	6%	?	.	-3
Cc1cccc(-c2nc3cc([N+](=O)[O-])ccc3o2)c1	92*	-29%	5%	160%	36*
CC(=O)N/N=C/c1ccc([N+](=O)[O-])o1	.	.	12µM*	?	.
CCCCOc1ccc(C(=O)NN2C(=O)NC3(CCCCC3)C2=O)cc1OC	.	.	5%	?	.
SMILES	Shiga inhibitor	LmPK inhibitor	Pf growth 96h	Pf growth 48h	CHX counter
O=C(CSc1ncccn1)N1CCC(Cc2ccccc2)CC1	20	3%	-23%	-17%	-2
CN(Cc1cccnc1)C(=O)c1cc(COc2ccc3c(c2)CCCC3)on1	82*	0%	4%	?	70*
COc1cc(OC)cc(-c2oc3cccnc3c2C#CCCO)c1	1	0%	?	14%	-3
O=C(CN(Cc1ccccc1)S(=O)(=O)c1ccc(S(=O)(=O)N2CCOCC2)cc1)Nc1ccccc1	-10	0%	0%	13%	2
O=C(NNS(=O)(=O)c1ccc(Cl)cc1)NC1CCCCC1	-8	7%	55%	17%	-2
Cc1cc(=O)oc2cc(OCC(=O)NC3CCCCC3)ccc12	6	-7%	73%	39%	22*
CCNc1ccccc(C(=O)/C=C/c2ccc3c(c2)OCO3)c1=O	54	-3%	?	.	24*
N/C(=N\c1nc2c(c(=O)[nH]1)CCCC2)Nc1ccc(Oc2ccccc2)cc1	-8	4%	8.3µM*	?	-5
O=C(N/N=C/c1cccs1)c1ccc(-n2cccc2)cc1	19	0%	?	?	22*
C/C(=N\NC(=O)Cc1cccn1C)c1ccco1	33	9%	41%	18%	14
CC(C)(C)CN1CCC(n2nccc2NC(=O)c2ccccc2Cl)CC1	-11	9%	-13%	-19%	10
COC(=O)c1ccc(C[n+]2ccccc2)cc1	.	0%	-29%	11%	3
O=[N+]([O-])c1ccc(N=Nc2c(O)[nH]c3ccc(F)cc23)cc1	56*	-8%	33%	75%	44*
COC(=O)CSc1nnc(CNc2ccc(OC)cc2)n1C	21	0%	.	8%	-4
CCOC(=O)c1ccc(-c2ccc(/C=N/NC(=O)Cc3nnc(N)s3)o2)cc1	52*	2%	277%	-76%	42*
CC(=O)Nc1ccc(C(=O)c2ccccc2)cc1	34	0%	54%	33%	16*
Cc1ccc(COC(=O)c2cc(S(=O)(=O)N3CCOCC3)ccc2C)cc1	.	.	13µM*	9.3µM*	.
CC(=O)Nc1cc(C)c(S(C)(=O)=O)c(C)c1	-2	-3%	-3%	5%	-2
O=C(N=Nc1c(O)[nH]c2ccccc12)c1cccc(S(=O)(=O)Nc2ccccc2Cl)c1	-9	0%	-6%	-27%	5
COc1ccc2c(c1)OC[C@H]1[C@H]2N2C(=O)CN(CCc3c[nH]c4ccccc34)C(=O)[C@@]2(C)[C@H]1c1ccccc1	.	.	4.7µM*	12µM*	.
Cc1sc2ncnc(SCC(=O)c3cccs3)c2c1C	72*	1%	.	51%	35*
CCN1C(C)=C(C(=O)OC(C)C)C(c2ccccc2Cl)C(C(=O)O)=C1C(=O)O (configuration not stated)	-10	.	.	.	-7
COC(=O)Nc1ccc(S(=O)(=O)N2CCCC(C(=O)O)C2)cc1 (configuration not stated)	7	-3%	-9%	6%	-2
Oc1cc2ccccc2cc1-c1n[nH]c(=S)o1	-17	?	?	8%	0

Screens (PubChem)
